{"source": "ChEMBL document CHEMBL3988442", "about": "“University of Dundee, Small-Polar-MMV Screening Library” (2021)", "note": "The whole screen tested about 48,000 compounds, of which about 13,000 (27%) showed an effect of 50% or more. The list shows a part of the results."}
{"system": "Wolbachia pipientis", "assay": "Anti-Wolbachia Cell-Based Screen", "assay_type": "functional", "set-up": "scale not given: in the data most compounds retested in dose-response had high values", "details": "5 µM", "units": {"Percent Effect": "%"}}
{"compound": "O=c1[nH][nH]cc1-c1ccnc(NCCN2CCCC2)n1", "Percent Effect": -6.447}
{"compound": "CC(C)(C)c1oc(C(N)=O)cc1CN1CCCCC1CN1CCOCC1", "note": "(stereo unspecified)", "Percent Effect": -21.84}
{"compound": "CCc1nnc2n1CCN(C(=O)c1cnn(C)c1C1CC1)C2", "Percent Effect": 0.7265}
{"compound": "O=C(NCc1cccnc1)NCC(O)c1cccc(C(F)(F)F)c1", "note": "(stereo unspecified)", "Percent Effect": -14.42}
{"compound": "COc1ccc2c(c1)OCC(Cc1cncc(N)c1)C2", "note": "(stereo unspecified)", "Percent Effect": -0.2819}
{"compound": "CN(C)CCN1C[C@@H]2CN(C(=O)C3CC=CC3)C[C@@H]2C1=O", "Percent Effect": -2.917}
{"compound": "CCN(C(C)c1cccc(O)c1)S(=O)(=O)c1cccnc1", "note": "(stereo unspecified)", "Percent Effect": -1.511}
{"compound": "CCCN(CC)Cc1ccc(C(=O)NCC2COCCO2)c(=O)[nH]1", "note": "(stereo unspecified)", "Percent Effect": -4.085}
{"compound": "O=S(=O)(C1CC1)N1CCOCC2(CN(c3ncccn3)CCO2)C1", "note": "(stereo unspecified)", "Percent Effect": -5.762}
{"compound": "Cc1cnn(CCNCc2nnc(-c3ccc(F)cc3)o2)c1", "Percent Effect": 123.4}
{"compound": "O=c1ccc(-n2ccnc2)nn1CCNS(=O)(=O)c1ccc(F)c(Cl)c1", "Percent Effect": 15.65}
{"compound": "C[C@@H]1CN(CCOc2ccc(Cl)cc2)CC[C@@]1(O)C1CCOCC1", "Percent Effect": 95.64}
{"compound": "CCO[C@H]1CN(CC2CCOCC2)[C@@H]2CCCO[C@H]12.O=C(O)C(F)(F)F", "Percent Effect": 93.44}
{"compound": "CN(C)C1CCN(C(=O)c2ccnn2-c2ccc3ccccn23)CC1.O=C(O)C(F)(F)F", "Percent Effect": 64.37}
{"compound": "CCSc1ccccc1C(=O)N1CC2(COC(C)(C)OC2)C1", "Percent Effect": 0.7993}
{"compound": "CS(=O)(=O)NC[C@]12COC[C@H]1CN(CC1CCC1)C2.O=C(O)C(F)(F)F", "Percent Effect": 92.98}
{"compound": "COc1cccc(-c2nc3c([nH]2)CCNC3)c1F", "Percent Effect": -6.974}
{"compound": "COc1cccc(CNCc2ccc(NC(=O)NC(C)C)cc2)c1", "Percent Effect": 98.55}
{"compound": "CN(C)CCOCc1nnc2n1CCN(Cc1ccoc1)CC2.O=C(O)C(F)(F)F.O=C(O)C(F)(F)F", "Percent Effect": 88.27}
{"compound": "Cc1ccc(CNC(=O)CCC(=O)NCCC(C)C)o1", "Percent Effect": -4.384}
{"compound": "COc1cc(CN2CC[C@H](NC(C)=O)[C@@H](O)CC2)ccc1F", "Percent Effect": 106.7}
{"compound": "COC(=O)[C@H]1CN(C(=O)NC(C)C)CCN1C(=O)C1CCCCC1", "Percent Effect": -4.407}
{"compound": "CC(O)CN1CCN(C(=O)c2ccc(N(C)C)nn2)CC1", "note": "(stereo unspecified)", "Percent Effect": 2.216}
{"compound": "Cc1oc(C)c(C(=O)N2CCCN(Cc3cscn3)CC2)c1C", "Percent Effect": 2.495}
{"compound": "CCC1=N[C@@]2(CC[C@@H]3CN(CC(=O)N(C)C)C[C@@H]32)C(=O)N1CC1CC1.O=C(O)C(F)(F)F", "Percent Effect": -4.089}
{"compound": "CC(C)CCN1C[C@H]2C[C@H](C(=O)NCC(C)C)[C@@H](C1)O2.O=C(O)C(F)(F)F", "Percent Effect": 100.1}
